Inconclusive results are not listed. Activity calls are given as the source filed them. Rule for the calls: active = hit-call score of the fitted dose curve at least 0.9, where 1 is the maximum; inconclusive = response in the unintended direction; inactive = score below 0.9.
Tests used:
[1] = TOX21_p53_BLA_p2_viability: Viability Assessment in the Tox21 HCT-116 p53 Agonism Beta-lactamase Assay, Phase 2 (AID 2283591);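 note: compound exposure lasted 16 h at 37 °C; actives lower the ATP signal meaning cytotoxicity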
Summary of the method: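 HCT-116 p53-bla cells (4000/well) rested 5 h at 37C, then received compounds in DMSO (217-fold dilution) for 16 h at 37C, 5% CO2. After the CCF4 read, CellTiter-Glo was added; ATP luminescence was read after 30 min at room temperature.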

[2] = target: Cellular tumor antigen p53 (Homo sapiens) (UniProt P04637); test: TOX21_p53_BLA_p2_ratio: Tox21 HCT-116 p53 Agonism Beta-lactamase Assay, Ratio, Phase 2 (AID 2283592)
Chain of Cellular tumor antigen p53 (Homo sapiens) (P04637 whole entry, looked up): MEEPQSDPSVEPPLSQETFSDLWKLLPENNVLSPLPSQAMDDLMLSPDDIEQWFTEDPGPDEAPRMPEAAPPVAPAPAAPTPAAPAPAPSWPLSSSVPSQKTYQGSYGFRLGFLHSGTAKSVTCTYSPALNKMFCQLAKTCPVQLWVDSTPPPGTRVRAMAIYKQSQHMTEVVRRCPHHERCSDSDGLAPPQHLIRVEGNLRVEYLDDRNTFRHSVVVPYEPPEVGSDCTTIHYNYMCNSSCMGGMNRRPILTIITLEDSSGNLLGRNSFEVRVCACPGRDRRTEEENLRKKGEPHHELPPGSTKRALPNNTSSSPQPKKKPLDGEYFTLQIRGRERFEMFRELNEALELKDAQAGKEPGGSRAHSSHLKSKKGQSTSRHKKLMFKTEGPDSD
Summary of the method: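 Ratio endpoint: beta-lactamase cleavage of CCF4-AM, blue (460 nm) over green (530 nm). HCT116 reporter line; 16 h treatment, 37C; substrate 2 h RT.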

[3] = TOX21_p53_BLA_p3_viability: Viability Assessment in the Tox21 HCT-116 p53 Agonism Beta-lactamase Assay, Phase 3 (AID 2283593);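 note: cells exposed to compound for 16 h before reading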
Summary of the method: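 HCT-116 cells (4000/well) rested 5 h at 37C, then got DMSO compounds by pin tool (217-fold dilution) for 16 h at 37C, 5% CO2. After the bla read, CellTiter-Glo was added and luminescence read at 30 min, room temperature.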

[4] = TOX21_p53_BLA_p4_viability: Viability Assessment in the Tox21 HCT-116 p53 Agonism Beta-lactamase Assay, Phase 4 (AID 2283597);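 note: hits lower the luminescence signal meaning cytotoxicity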
Summary of the method: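 Cytotoxicity was inferred from loss of CellTiter-Glo luminescence. HCT116 cells had been dosed with compounds after 5 h plating, incubated 16 h at 37C and 5% CO2, and exposed to the CCF4-AM substrate for 2 h.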

[5] = target: Cellular tumor antigen p53 (Homo sapiens) (UniProt P04637); test: TOX21_p53_BLA_p5_ratio: Tox21 HCT-116 p53 Agonism Beta-lactamase Assay, Ratio, Phase 5 (AID 2283599)
Summary of the method: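 HCT-116 cells carrying a p53-inducible beta-lactamase reporter were seeded at 4000 cells/well and dosed after 5 h with compound in DMSO (217-fold dilution). After 16 h at 37C, CCF4-AM substrate was added for 2 h, and the 460/530 nm emission ratio was scored as gain-of-signal versus DMSO.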

[6] = TOX21_p53_BLA_p5_viability: Viability Assessment in the Tox21 HCT-116 p53 Agonism Beta-lactamase Assay, Phase 5 (AID 2283600)
Summary of the method: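 Luciferase-coupled ATP quantitation of cells treated for 16 h (37C, 5% CO2) with test chemicals delivered in DMSO via a 217-fold dilution; 4000 cells/well; reagent incubated 30 min at room temperature before luminescence reading.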

[7] = target: Cellular tumor antigen p53 (Homo sapiens) (UniProt P04637); test: TOX21_p53_BLA_p4_ratio: Tox21 HCT-116 p53 Agonism Beta-lactamase Assay, Ratio, Phase 4 (AID 2283601)
Summary of the method: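 HCT116 cells carrying an inducible beta-lactamase reporter were plated at 4000 cells/well, rested 5 h, then exposed to compounds in DMSO (217-fold dilution) for 16 h at 37C. CCF4-AM substrate was loaded 2 h at room temperature; 460/530 nm emission ratio scored gain-of-signal versus DMSO.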

| Compound | outcome [1] | outcome [2] | outcome [3] | outcome [4] | outcome [5] | outcome [6] | outcome [7] | AC50 [3] |
| --- | --- | --- | --- | --- | --- | --- | --- | --- |
| CC(C)(C)NC[C@H](O)COc1ccccc1C1CCCC1 | inactive | inactive | inactive | inactive | inactive | inactive | inactive |  |
| O=C1c2ccccc2Cc2ccccc21 | inactive | inactive | inactive | inactive | inactive | inactive | inactive |  |
| CCOc1ccc(NC(C)=O)cc1N | inactive | inactive | inactive | inactive | inactive | inactive | inactive |  |
| CC1(C)S[C@@H]2[C@H](NC(=O)C(C(=O)O)c3ccsc3)C(=O)N2[C@H]1C(=O)O (some centres not stated) | inactive | inactive | inactive | inactive | inactive | inactive |  |  |
| CC(=O)Nc1cccc(O)c1 | inactive | inactive | inactive | inactive | inactive | inactive | inactive |  |
| CCCCCCCCCCC(=O)O | inactive | inactive | inactive | inactive | inactive | inactive |  |  |
| Nc1cccc(S(=O)(=O)O)c1 | inactive | inactive | inactive | inactive | inactive | inactive | inactive |  |
| NC(=S)NS(=O)(=O)c1ccc(N)cc1 | inactive | inactive | inactive | inactive | inactive | inactive |  |  |
| CC(C)OC(=O)C(C)N(C(=O)c1ccccc1)c1ccc(F)c(Cl)c1 (configuration not stated) | inactive | inactive | inactive | inactive | inactive | inactive | inactive |  |
| O=C(O)Cc1cccc(-c2cc(CCCCCCc3ccc(O[C@H]4O[C@H](CO)[C@@H](O)[C@H](O)[C@@H]4O)c(-c4cccc(CC(=O)O)c4)c3)ccc2O[C@H]2O[C@H](CO)[C@@H](O)[C@H](O)[C@@H]2O)c1 | inactive | inactive | inactive | inactive | inactive | inactive |  |  |
| CCCCC(CC)COC(=O)C(C#N)=C(c1ccccc1)c1ccccc1 (configuration not stated) | inactive | inactive | inactive | inactive | inactive | inactive | inactive |  |
| O=C(CCCN1CCN(c2ccc(F)cc2)CC1)NC1c2ccccc2CSc2ccccc21 (configuration not stated) | inactive | inactive | inactive | inactive | inactive | inactive |  |  |
| C[C@H]1C[C@H]2[C@@H]3CCC4=CC(=O)C=C[C@]4(C)[C@H]3C(=O)C[C@]2(C)[C@@]1(O)C(=O)CO | inactive | inactive | inactive | inactive | inactive |  |  |  |
| CC(C)(COP(=O)(O)OP(=O)(O)OC[C@H]1O[C@@H](n2cnc3c(N)ncnc32)[C@H](O)[C@@H]1OP(=O)(O)O)C(O)C(=O)NCCC(=O)NCCS (some centres not stated) | inactive | inactive | inactive | inactive | inactive | inactive |  |  |
| C[C@]12C=CC(=O)N[C@@H]1CC[C@@H]1[C@@H]2CC[C@]2(C)[C@@H](C(=O)Nc3cc(C(F)(F)F)ccc3C(F)(F)F)CC[C@@H]12 | inactive | inactive |  | inactive | inactive | inactive | inactive | 7.37 µM (active) |
| O=c1[nH]cnc2[nH]cc(CN3CCCCC3)c12 | inactive | inactive | inactive | inactive | inactive | inactive |  |  |
| C=CCCC | inactive | inactive | inactive | inactive | inactive | inactive |  |  |
| COc1cc(Br)c(C[N+]2(CCOCCC3CCC4CC3C4(C)C)CCOCC2)cc1OC (configuration not stated) | inactive | inactive | inactive | inactive | inactive | inactive |  |  |
| CCOc1ccc(N=Nc2ccc(N)cc2N)cc1 | inactive | inactive | inactive | inactive | inactive | inactive | inactive |  |
| CCOC(=O)c1cnc2c(cnn2CC)c1NN=C(C)C | inactive | inactive | inactive | inactive | inactive | inactive | inactive |  |
| Cc1c(C(=O)O)cccc1[N+](=O)[O-] | inactive | inactive | inactive | inactive | inactive | inactive | inactive |  |
| Cc1cc(-c2ccc(N=Nc3ccc4c(S(=O)(=O)O)cc(S(=O)(=O)O)c(N)c4c3O)c(C)c2)ccc1N=Nc1ccc2c(S(=O)(=O)O)cc(S(=O)(=O)O)c(N)c2c1O | inactive | inactive | inactive | inactive | inactive | inactive | inactive |  |
| CC1=C(O)C(=O)OC1C (configuration not stated) | inactive | inactive | inactive | inactive | inactive | inactive |  |  |
| OCC1O[C@@H](O[C@@H]2C(CO)OC(O)C(O)C2O)C(O)C(O)C1O (some centres not stated) | inactive | inactive | inactive | inactive | inactive | inactive |  |  |
| COC(=O)[C@H]1[C@H]2C[C@@H]3c4[nH]c5cc(OC)ccc5c4CCN3C[C@H]2C[C@@H](OC(=O)/C=C/c2cc(OC)c(OC)c(OC)c2)[C@@H]1OC | inactive | inactive | inactive | inactive | inactive | inactive | inactive |  |
| CN1CCC(OC(=O)C(Oc2ccc(Cl)cc2)Oc2ccc(Cl)cc2)CC1 | inactive | inactive | inactive | inactive | inactive |  | inactive |  |
| CC(C)CCCCCCN | inactive | inactive | inactive | inactive |  | inactive |  |  |
| CC(C)CN(C[C@@H](O)[C@H](Cc1ccccc1)NC(=O)O[C@H]1CO[C@H]2OCC[C@H]21)S(=O)(=O)c1ccc(N)cc1 | inactive | inactive | inactive | inactive | inactive | inactive | inactive |  |
| O=C1c2ccccc2C(=O)N1CCl | inactive | inactive | inactive | inactive | inactive | inactive | inactive |  |
